This note sets out measurements from PubChem BioAssay (NCI).

The panel holds about 83,000 compounds, 20% with a hit somewhere; the sample as a whole holds those more often.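 Assay: single dose, 48 h. Readout: percent growth (0 = no net growth; negative = cell death). Active: <10.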 Values without a mark were called inactive. The source made the active and inactive calls.

Some test systems named below: NCI-H23 lung; NCI-H226 lung; HOP-62 NSCLC; NCI-H460 lung; HOP-92 NSCLC; NCI-H522 lung; A549/ATCC NSCLC; 786-0 renal; COLO 205 colon; DU-145 prostate; MALME-3M melanoma; MDA-MB-231 breast; RXF 393 renal; SF-268 CNS; SF-295 CNS; UACC-257 melanoma; SF-539 CNS; M14 melanoma; K-562 leukemia.
What all share (assay): NCI-60 one-dose screen, 48 h (100 = growth as untreated, 0 = no growth, -100 = all killed)
Common to all, as to details: 10 µM unless noted

`CCCCCCCCc1cc[n+](CC(=O)c2ccc(Br)cc2)cc1`: the growth in the experiment on NCI-H23 lung was 49.5%; in the experiment on NCI-H226 lung, 53.6%; in the experiment with HOP-62 NSCLC, 8% (active); in the experiment with NCI-H460 lung, -84.9% (active); in the experiment on HOP-92 NSCLC, 24.1%; in the experiment with NCI-H522 lung it was -91.5% (active). Besides, the growth with A549/ATCC NSCLC was -84.1% (active); in the experiment with 786-0 renal it was 16.6%; in the experiment on COLO 205 colon, -89.6% (active); in the experiment on DU-145 prostate it was 37%; with MALME-3M melanoma it was -25.4% (active); in the experiment on MDA-MB-231 breast it was 13.8%. Besides, the growth with RXF 393 renal was -24% (active); with SF-268 CNS, 52.5%; in the experiment on SF-295 CNS, 34%; in the experiment with UACC-257 melanoma, -61.2% (active).

`Clc1ccc(-c2nc(NCCc3ccccc3)nc3c(NCCc4ccccc4)cnn23)cc1`: the growth in the experiment on NCI-H23 lung was 50.8%; in the experiment with NCI-H226 lung, 99.7%; in the experiment with HOP-62 NSCLC it was 85.3%; in the experiment with NCI-H460 lung, 16.3%; in the experiment with HOP-92 NSCLC, 97.7%; in the experiment on NCI-H522 lung, 63%. For the same compound, the growth in the experiment with A549/ATCC NSCLC is 9.98% (active); with 786-0 renal, 80%; with DU-145 prostate, 84.5%; in the experiment with MALME-3M melanoma, 96.8%; in the experiment on MDA-MB-231 breast, 92.1%; in the experiment on RXF 393 renal it was 94.7%. For the same compound, the growth in the experiment with SF-268 CNS was 35.1%; in the experiment on SF-295 CNS, 56.4%; with SF-539 CNS it was 30.9%; with UACC-257 melanoma, 71.5%; in the experiment on M14 melanoma it was 70%.

Turning to `Cc1nc(Nc2ccc(NC(=S)Nc3ccccc3)cc2)c2ccccc2n1`, the growth in the experiment on NCI-H23 lung was 91.6%; in the experiment on NCI-H226 lung, 97.4%; in the experiment with HOP-62 NSCLC it was 118%; in the experiment on NCI-H460 lung, 107%; with HOP-92 NSCLC, 115%; with NCI-H522 lung, 105%. In addition, the growth in the experiment on A549/ATCC NSCLC was 95.9%; with 786-0 renal, 103%; with COLO 205 colon, 106%; in the experiment with DU-145 prostate, 125%; in the experiment with K-562 leukemia it was 78.5%; with MALME-3M melanoma it was 99.5%. Moreover, the growth with MDA-MB-231 breast was 97.6%; with SF-268 CNS, 111%; with SF-295 CNS, 99.5%; in the experiment with SF-539 CNS, 100%; with UACC-257 melanoma, 101%.

For `COc1ccc(OC)c(Nc2nc3nonc3nc2Nc2cccc(Br)c2)c1`, the growth in the experiment with NCI-H23 lung was 6.27% (active); with NCI-H226 lung, 13.4%; with HOP-62 NSCLC it was 8.04% (active); with NCI-H460 lung, 0.718% (active); in the experiment with HOP-92 NSCLC, -25.5% (active); in the experiment with NCI-H522 lung, -13% (active). Also, the growth with A549/ATCC NSCLC is 9.15% (active); in the experiment with 786-0 renal, 22.1%; in the experiment on COLO 205 colon, -79.3% (active); with DU-145 prostate, 26%; in the experiment with K-562 leukemia, 10.2%; in the experiment with MALME-3M melanoma, 11.3%. The growth in the experiment with MDA-MB-231 breast is -8.18% (active); in the experiment with RXF 393 renal it was 23.7%; in the experiment on SF-268 CNS it was 21.1%; with SF-295 CNS it was -19.3% (active); in the experiment with SF-539 CNS, -7.16% (active); in the experiment on UACC-257 melanoma, -12.5% (active).

As for `C=C(C)C1CCC(=C)C2CCC3(C)OC12/C=C(/COC(C)=O)CCC3O` (stereo not drawn), the growth in the experiment on NCI-H23 lung was 111%; in the experiment with NCI-H226 lung, 102%; with HOP-62 NSCLC, 103%; in the experiment with NCI-H460 lung it was 104%; with HOP-92 NSCLC it was 60.6%; in the experiment on NCI-H522 lung it was 93.3%. For the same compound, the growth is 74.2% in the experiment with A549/ATCC NSCLC; 106% in the experiment on 786-0 renal; 100% with DU-145 prostate; 88.6% in the experiment on K-562 leukemia; 137% in the experiment with MALME-3M melanoma; 105% with MDA-MB-231 breast. The growth in the experiment on RXF 393 renal was 98.4%; in the experiment with SF-268 CNS, 105%; in the experiment on SF-539 CNS, 104%; in the experiment with UACC-257 melanoma it was 37.9%; in the experiment with M14 melanoma, 109%.

On to `Nc1nc(I)c2ncn(C3OC(CO)C(O)C3O)c2n1` (stereo not drawn), for which the growth is 112% in the experiment on NCI-H23 lung; 91.6% in the experiment on NCI-H226 lung; 95.8% in the experiment on HOP-62 NSCLC; 110% in the experiment on NCI-H460 lung; 223% in the experiment on HOP-92 NSCLC; 88.9% in the experiment with NCI-H522 lung. Besides, the growth in the experiment with A549/ATCC NSCLC is 103%; in the experiment with 786-0 renal, 103%; with DU-145 prostate, 107%; with K-562 leukemia, 118%; in the experiment on MALME-3M melanoma it was 142%; in the experiment on MDA-MB-231 breast it was 101%. The growth in the experiment on RXF 393 renal is 78.4%; with SF-268 CNS, 107%; in the experiment on SF-539 CNS, 102%; in the experiment on UACC-257 melanoma it was 103%; in the experiment with M14 melanoma, 102%.

As to `CCCCCCCCn1cc(C2=C(c3coc4ccc(OC)cc34)C(=O)NC2=O)c2ccccc21`, the growth in the experiment with NCI-H23 lung was 54.4%; in the experiment on NCI-H226 lung, -38.6% (active); with HOP-62 NSCLC it was 116%; with NCI-H460 lung it was 101%; with HOP-92 NSCLC, 94.2%; with NCI-H522 lung it was 96.7%. The growth is 101% with A549/ATCC NSCLC; 104% in the experiment with 786-0 renal; 106% in the experiment on DU-145 prostate; 121% in the experiment on K-562 leukemia; 89.5% in the experiment with MALME-3M melanoma; 102% in the experiment with MDA-MB-231 breast. In addition, the growth with RXF 393 renal is 105%; in the experiment on SF-268 CNS, 97.2%; in the experiment on SF-295 CNS, 97.2%; in the experiment with SF-539 CNS it was 95.7%; in the experiment with UACC-257 melanoma it was 94.7%; with M14 melanoma, 96.1%.

`N#Cc1c(NC(=O)c2ccccc2I)sc2c1CCCC2`: the growth in the experiment on NCI-H23 lung is 73.4%; with NCI-H226 lung, 41.7%; in the experiment on HOP-62 NSCLC, 42.2%; in the experiment with NCI-H460 lung, 17.8%; in the experiment on HOP-92 NSCLC it was 71.6%; with NCI-H522 lung it was 24.6%. In addition, the growth with A549/ATCC NSCLC is 53.6%; in the experiment with 786-0 renal, 52.2%; in the experiment on DU-145 prostate it was 62.9%; with K-562 leukemia, 14.8%; in the experiment on MALME-3M melanoma, 60.9%; with MDA-MB-231 breast, 54.7%. The growth in the experiment on RXF 393 renal is -10.4% (active); in the experiment with SF-268 CNS, 58.1%; in the experiment with SF-295 CNS, 21.1%; in the experiment on SF-539 CNS, 22.9%; in the experiment on UACC-257 melanoma it was 60.7%; in the experiment with M14 melanoma, 16.3%.
